About 79,000 compounds went through this panel and 15% of them were active in at least one assay; those are over-represented in the sample as a whole. A number with no mark means an inactive call. Rule as the data show it: active = growth inhibition above about 70%; inactive = the rest.
Assay: NCI Yeast Anticancer Drug Screen. Data for the bub3 strain (AID 167)
Conditions: S. cerevisiae bub3 mutant strain, at 50.0 µM, hits give high values
In short: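 Mutant yeast screening strain plus compound; vehicle-treated cultures serve as the 0% inhibition reference.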

For Nc1ccc(CC(N)C(=O)O)cc1 (configuration not stated), which growth inhibition is on record?
Its growth inhibition is -6.55%.

Which growth inhibition does the source give for OCCN1OCCCC1c1ccccc1 (configuration not stated) here?
The growth inhibition was -31.2%.

Which growth inhibition does the source give for CCOC(=O)/C=C/n1c2ccccc2c(=O)c2cc(OC)ccc21 here?
The growth inhibition was -8.95%.

For COC(=O)/C(=N\N)C(C(=O)C(=O)Nc1nc(=S)[nH][nH]1)c1nc2ccc([N+](=O)[O-])cc2[nH]c1=O (configuration not stated), which growth inhibition is on record?
The growth inhibition was 29%.

For CN(C)CC1CCCC/C1=N\OC(=O)c1ccccc1 (configuration not stated), which growth inhibition is on record?
The growth inhibition was 5.8%.

For Cc1ccc(-c2cc(C(=O)NN)c(C#N)c(=O)[nH]2)cc1, which growth inhibition is on record?
Its growth inhibition is -13.2%.

Which growth inhibition does the source give for CN(/N=C/c1ccc(O)c(/C=N/N(C)c2ccccn2)n1)c1ccccn1 here?
The growth inhibition was -2.7%.

For CNC(=O)N(Cl)c1ccc(Cl)cc1, which growth inhibition is on record?
Its growth inhibition is 7.45%.

Which growth inhibition does the source give for NC(CC(=O)O)C(=O)OCc1cccc(N=Nc2ccccc2)c1 (configuration not stated) here?
The growth inhibition was -2.4%.

With CCc1c[nH]c(C=O)c1CC as the compound, how does the growth inhibition read?
Its growth inhibition is -10.8%.

Which growth inhibition does the source give for O=C1CC(c2ccccc2)S(=O)(=O)c2ccccc2N1 (configuration not stated) here?
The growth inhibition was 11.3%.

For O=C1CSC(c2ccccn2)N1CCN1C(=O)CSC1c1ccccn1 (configuration not stated), which growth inhibition is on record?
The growth inhibition was -8.05%.

Which growth inhibition does the source give for O=C(NC(Cc1c[nH]c2ccccc12)(C(=O)O)C(=O)O)OCc1ccccc1 here?
The growth inhibition was 2.1%.

With O=S1(=O)CS(=O)(=O)OCCCCO1 as the compound, how does the growth inhibition read?
Its growth inhibition is -9.05%.

For CCC(COC(=O)C(c1ccccc1)c1ccccc1)NC1CCCCC1 (configuration not stated), which growth inhibition is on record?
Its growth inhibition is 6.45%.

With N#CC(C#N)=NO (tested in a mixture with another compound) as the compound, how does the growth inhibition read?
Its growth inhibition is 5.3%.

For Cn1c(N)nc2c1c(=O)[nH]c(=O)n2C, which growth inhibition is on record?
Its growth inhibition is -19.4%.
